# Experimental data from ChEMBL document CHEMBL4513216, “Probing the Open Global Health Chemical Diversity Library for Multistage-Active Starting Points for Next-Generation Antimalarials” (ACS Infect Dis, 2020).
# Among all 69,000 compounds or so, about 8,600 (12%) showed an effect of 50% or more. The sample as a whole holds a higher share of strong results than the screen did.
# Test system: Plasmodium berghei
# Experiment: Screen against P. berghei liver stage (PbLuc), transformed with Luciferase, at 10uM
# Format: functional, HepG2
# Conditions: tested at 10 uM
row,SMILES,INHIBITION
1,CN1CC[C@H]2OCC[C@@H](C(=O)NCc3ccco3)[C@@H]2C1,18.3%
2,CC(C)C(=O)N1CCCC(Cc2cccnc2)C1 (configuration not stated),16.2%
3,CCCn1cc(CN2CCC(c3[nH]ncc3S(C)(=O)=O)C2)cn1 (configuration not stated),45.6%
4,Cc1ccc(N(CC(=O)N2CCCCC2)C(=O)C2CCCO2)cc1 (configuration not stated),-7.25%
5,Cn1nnc2c(N3CC(C(=O)NCc4cccs4)C3)ncnc21,-37.2%
6,CCn1cc(NC(=O)C2CCN(Cc3nc(C(C)C)no3)CC2)cn1,53.9%
7,COc1ccc(OC2CCN(C(=O)C3CCCN(C)C3)CC2)cc1 (configuration not stated),67.5%
8,Fc1ccc(N2CCCN(c3ccc(Cn4ccnc4)cn3)CC2)cc1,92.8%
9,CC(C)CC(C)N(C)C(=O)CCn1cccn1 (configuration not stated),64%
10,COc1ccnc(N2CCC(OCCN3CCCCC3)C2)n1 (configuration not stated),42.4%
11,O=C(NCC1(C(=O)O)CCC1)c1nnn(-c2ccc(F)cc2)c1C1CC1,20%
12,COCC(=O)NC[C@]12COC[C@H]1CN(c1ncc(F)cn1)C2,-22.1%
13,CC(C)Nc1nc(N2CCCC2)nc2c1CN(C(C)C)CC2,61.8%
14,c1cc(CN2CC[C@H]3O[C@@H](COCC4CCOCC4)CC[C@H]32)ccn1,52%
15,Cn1cc(N2C[C@@H]3CN(Cc4ccoc4)C[C@@H]3C2=O)cn1,-75%
16,CCOc1nnc(CN2CCC(c3nc4ccccc4[nH]3)CC2)s1,-35.9%
17,CCOCC(=O)N1C[C@H]2CC[C@@H](C1)N(Cc1ccccn1)C2=O,28.7%
18,O=c1ccc2c(n1Cc1ccncc1)CCN(Cc1ccoc1)CC2,-37.9%
19,Cc1ccc2[nH]c(C3CCN(C)CC3)nc2c1,-17.9%
20,Cc1cc(CN2CCOC(CN(C)C)C2)no1 (configuration not stated),53.8%
21,Cc1nocc1C(=O)N1CCOC2(COCCN(CC3CC3)C2)C1 (configuration not stated),1.7%
22,CN(C1CCCC1)C(C)(C)C(=O)NCCNC(N)=O,32.2%

row,SMILES,INHIBITION
1,CC1c2ncc(COc3cccnc3)n2CCN1Cc1ccco1 (configuration not stated),54.8%
2,COc1ccc(-c2nccn2C[C@@H]2CCCN3CCCC[C@H]23)cc1,65.3%
3,COc1cccc(CC(C)NC(=O)NC(C)C)c1 (configuration not stated),30.3%
4,CCNC(=O)COc1ccccc1N1CCCC(C)C1 (configuration not stated),36.2%
5,CN(Cc1ccccn1)C(=O)c1nc(S(C)(=O)=O)n2ccccc12,36.85%
6,CN(CCSc1nncn1CC(F)(F)F)c1ccccc1,-31.4%
7,O=C(c1ccc[nH]1)N1CCn2cc(Cn3cccn3)nc2C1,74.2%
8,Cc1cnc(-c2nc(C3CCCN(Cc4ccccc4C)C3)no2)cn1 (configuration not stated),25.75%
9,NS(=O)(=O)CC1CCN(c2ncccc2C(F)(F)F)CC1,20.6%
10,CCOc1cccc(C(=O)NCCC(=O)Nc2ccncc2)c1,46.6%
11,COc1ccc(CNC(C)c2ccc(Cl)c(Cl)c2)c(OC)c1OC (configuration not stated),70.5%
12,O=C(NC1CC1)N1CCc2ccc(=O)n(CC3CC3)c2CC1,-55.2%
13,CCN(CC)S(=O)(=O)c1ccc2c(c1)N(Cc1ccccn1)C(=O)CS2,13.1%
14,COC(=O)c1ccccc1S(=O)(=O)NC(=O)c1cccc2c1OCCO2,-7.36%
15,COc1ccc2cc(C3CN(C(=O)CCNC(C)=O)CCO3)ccc2c1 (configuration not stated),81.9%
16,Cn1ccnc1CN1CCN2C[C@H](Oc3cncnc3)C[C@H]2C1,-10.3%
17,O=C(NC[C@H]1OC[C@@H](NC2CCC2)[C@@H]1O)c1cccs1,18.4%
18,Cc1cccc(-n2nnnc2C(C)(C)Nc2ccccc2C)c1,39.1%
19,O=C(c1cccn1Cc1cccs1)N1CCN2CCCCC2C1 (configuration not stated),33.3%
20,Cc1n[nH]c(C2CN(C(=O)c3cc4c(s3)CCC4)CCO2)n1 (configuration not stated),0.914%
21,O=C(O)CC1COCCN1Cc1ccccc1-c1ccccc1 (configuration not stated),-4.56%
22,Cc1csc2ncc(-c3ccnc(N4CCC[C@H](C(N)=O)C4)n3)c(=O)n12,64.9%

row,SMILES,INHIBITION
1,Cc1ncc2c(n1)CCN(CCCc1nc3ccccc3o1)C2,-65.2%
2,Cc1noc(C)c1CN1C[C@@H]2COC[C@H](C(=O)N3CCOCC3)[C@@H]2C1,13.6%
3,O=C(Nc1cncc(Br)c1O)c1ccon1,83.2%
4,CC(C)Nc1ncnc2c1CCN(C(=O)Cc1cccs1)CC2,21.8%
5,Cc1cn2c(=O)c(-c3ccnc(NC4CCOCC4)n3)cnc2s1,-9.27%
6,COCCNC(=O)N1CCN(C(=O)Cc2ccccc2F)CC1,-63.6%
7,CC(c1ccccc1Cl)N(C)Cc1nc2c(cnn2C)c(=O)[nH]1 (configuration not stated),16.165%
8,CS(=O)(=O)N1CCC(C(=O)NC(Cc2ccsc2)c2ccccn2)CC1 (configuration not stated),40.9%
9,COCCN1C[C@@H]2CN(c3cc(OC)ncn3)CCC[C@]2(C(=O)O)C1,57.1%
10,O=C(c1cc(F)cc2[nH]cnc12)N1CCCC1Cn1cccn1 (configuration not stated),39.7%
11,COC(=O)c1ccc(N(C)C2CCC2)nn1,50.1%
12,O=C(NS(=O)(=O)c1cc(Cl)ccc1Cl)c1cccc2c1OCCO2,-31.3%
13,CN(CCc1ccc2c(c1)CCO2)C1CCS(=O)(=O)CC1,19%
14,CCC1CN(CC(=O)NCCOC)CCO1 (configuration not stated),-22.3%
15,CN1CCn2c(-c3cccc(F)c3)cnc2C12CCN(CC1CC1)CC2,8.85%
16,COc1cccc(CC(=O)N2CCCC(c3n[nH]c4nccnc34)C2)c1 (configuration not stated),2.71%
17,CN1CCC(C)(CN(C)Cc2ccc(CCC(C)(C)O)cc2)C1 (configuration not stated),32.4%
18,O=C1N(CCc2ccccc2)CCCC12CCN(C(CO)CO)C2 (configuration not stated),-33.9%
19,CS(=O)(=O)N[C@@H]1CCO[C@]2(CCN(C(=O)c3cnccn3)C2)C1,32.4%
20,CN(C)C(=O)CN1C(=O)C[C@@H]2[C@@H]1CCN2Cc1cccc(C#N)c1,81.2%
21,CC(OCCCNC(=O)c1cccnc1O)c1ccccc1 (configuration not stated),-21.2%
22,CNC(=O)c1ccc(CN(C(C)C)C(C)C)o1,47.9%

row,SMILES,INHIBITION
1,CC(NCC(=O)NCC(=O)Nc1ccc(F)cc1)c1cccs1 (configuration not stated),0.734%
2,CC(=O)NC[C@]1(O)CCN(C(=O)c2ccc3c(c2)CCC3)C[C@H]1O,14.5%
3,CN(C)C[C@H]1OC[C@@H]2CCN(C(=O)NCc3cccc(F)c3)C[C@@H]21,61.9%
4,Cc1cccc(N2N=C(C(=O)NC(C)Cn3cccn3)CCC2=O)c1 (configuration not stated),50.5%
5,c1ccc(Cc2noc(CN3CCOC(Cn4cncn4)C3)n2)cc1 (configuration not stated),13.3%
6,COc1ccc(OC)c(CN2CCc3nc4ccsc4c(=O)n3CC2)c1,14.7%
7,CC(=O)N1CCCN(C2CCCCc3ccccc32)CC1 (configuration not stated),55.4%
8,CC(C)C(=O)NCc1ccc(N(C)C)cc1,-51.5%
9,O=C(CN1CCCCC1Cn1cncn1)NCCOc1ccccc1 (configuration not stated),0.411%
10,CCOC(=O)CNC(=O)N1CCC(OC)c2ccccc2N(C)C(=O)C1 (configuration not stated),29.8%
11,CCCc1cc(NC2CCc3nc(C(C)C)nn3C2)n2ncnc2n1 (configuration not stated),-5.65%
12,Cc1nn(CCc2nnc(NCC(C)C)s2)c(C)c1Br,7.38%
13,CCOCc1nn(C)c2c1CN(CCO)CC2,27.6%
14,CC(C)c1nccn1C1CCCN(C(=O)c2ccc3nncn3c2)C1 (configuration not stated),36.1%
15,CC(c1ccc2c(c1)OCO2)n1cc2nc(N(C)C)[nH]cc-2c1=O (configuration not stated),39.3%
16,Cn1ccnc1CN1CCCN(C(=O)c2ccc3ccccc3c2)CC1,27.8%
17,N#CC1(NC(=O)c2c(F)ccc(OC(F)F)c2F)CCOCC1,-11.7%
18,Cc1nc(Nc2ncccn2)cc(C2CN(C(=O)c3cccnc3)C2)n1,37.6%
19,CCCc1nc(N2CCN(Cc3ccccn3)CC2)c2cnn(C)c2n1,27.6%
20,CN1CCN(Cc2noc(CCc3nc(-c4ccccc4)no3)n2)CC1,74.4%
21,CCN(CC1CCOCC1)C(=O)C1CC(=O)N(Cc2cccnc2)C1 (configuration not stated),53.2%
22,O=C(c1csc2nc(-c3ccc(Cl)cc3)cn12)N1CCCC(CO)C1 (configuration not stated),-16.6%

row,SMILES,INHIBITION
1,COc1cc(-c2noc(C(CC(C)C)N3CCCCC3=O)n2)ccn1 (configuration not stated),34.1%
2,Clc1ccc(C2(CNC3=NCCN3)CC2)cc1,56.6%
3,CC(C)c1cc(C(=O)N2CCc3nc(C4CCCN4)ncc3C2)cs1 (configuration not stated),28%
4,COC[C@@H]1CCC[C@@]12CN(Cc1ccc(C)s1)CCO2,14.1%
5,COCC(=O)N1CCCC(c2csc(NC(C)=O)n2)C1 (configuration not stated),-55%
6,CCc1nc(N2CCCC(O)(CO)CC2)ncc1C (configuration not stated),-119%
7,CNC(=O)CCNC(=O)c1cc(C)n(-c2cccc(OC)c2)c1C,11.2%
8,Cc1cccc(C(=O)N2C[C@@H]3CC[C@H](Oc4cccc(F)c4)[C@@H]3C2)n1,25.6%
9,Cc1ccc2c(c1)C(=O)NCC1(CCN(C(=O)c3csc(C)c3)CC1)O2,-28.6%
10,NC(=O)CSCC(=O)NC1(c2cccc(Cl)c2)CC1,38.6%
11,O=C1COC2(CCN(CC3CCOCC3)CC2)CN1Cc1ccccn1,27.4%
12,CCN(CC)C(CNS(=O)(=O)c1ccc(C(=O)NC)cc1)c1ccco1 (configuration not stated),12.6%
13,COCCOCC(=O)N1C[C@@H]2CC[C@H](Oc3ccccc3)[C@@H]2C1,7.52%
14,CC(C)CN1C(=O)CC[C@H]2CN(C(=O)Cn3ccc(=O)cc3)CC[C@H]21,33.9%
15,CNc1cc(N2CCCC2CNCc2cscn2)ncn1 (configuration not stated),-2.35%
16,CCc1nc(CN(C)C2CCN(CCOc3ccccc3)C2)no1 (configuration not stated),-0.219%
17,Cc1ccc(CN2C[C@@H]3[C@@H](C(=O)N4CCCC4)CCS(=O)(=O)[C@@H]3C2)cc1,-10.9%
18,Cc1cnc(N2CC[C@H]3[C@@H]2CCC(=O)N3c2ccccc2)nc1,2.7%
19,Cc1ccn(CCNC(=O)C2CCN(S(=O)(=O)c3ccc(F)cc3)C2)n1 (configuration not stated),3.91%
